Experimental data reported in PubChem BioAssay (NCI).
Several values for one entry are separate records, joined by “and”; a condition that tells them apart may be missing. Identical values can stand only once. This is part of a sample that, as a whole, favours compounds with a hit. Of some 83,000 tested, about 20% had one in any assay.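 48-hour exposure, single concentration, 96-well plates; percent growth endpoint where 0 means no net growth. Active: below 10.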 Activity calls are given as the source filed them.

These molecules were tested on NCI-H522 lung (assay: NCI-60 one-dose screen, 48 h (100 = growth as untreated, 0 = no growth, -100 = all killed)). Details: 10 µM unless noted.
For `Cc1ccc2c(n1)C(=O)C(Cl)=C(Nc1ccc(C#N)cc1)C2=O`, the growth was 52.4% (inactive).
For `CC(C)(O)c1cncc(-c2ccc3ncc(C#N)c(N4CCc5cc(F)c(Cl)cc54)c3c2)c1`, the growth was -2.54% (active).
With `O=c1c2ccccc2cc2n1CCN=C2c1ccccc1` the growth was 98% (inactive).
For `O=C(CN1CCN(c2cc(=O)[nH]c3ccc(F)cc23)CC1)N(c1ccccc1)c1ccccc1`, the growth was 98.3% (inactive).
`CCc1cc(OC(=O)N2CCC(N3CCCCC3)CC2)ccc1Nc1cc(-c2ccc(-n3cccn3)cc2)[nH]n1` was tested, and the growth was 96.2% (inactive).
`CCCC/C(=C\c1ccc(O)c(O)c1)C(=O)NC(Cc1ccccc1)C(=O)C(=O)NCCc1ccc(OC)cc1` (stereo not given) was tested, and the growth was 87.7% (inactive).
In the case of `CN(C)c1ccc(-c2cc(-c3c[nH]c4ccccc34)nc(N)c2C#N)cc1`, the growth is reported as 2.93% (active).
With `COc1cc(C(=O)c2cc(C(C)=O)c3ccc(C)cn23)cc(OC)c1OC` the growth was 38.4% (inactive).
For `CCOC(=O)c1ccccc1NC1=C(Cl)C(=O)c2nc(C)ccc2C1=O`, the growth was 102% (inactive).
For `CN(C)S(=O)(=O)c1ccc(-c2nc(C(Cl)Cl)nc3cc(-c4ccccc4)nn23)cc1`, the growth was 89.6% (inactive).
`CN1CCN(c2ccc(Nc3nc(NCCCNS(=O)(=O)c4ccc(Cl)cc4)c4sccc4n3)cc2)CC1` was tested, and the growth was -65.8% (active).
In the case of `O=C1[C@@H]2Cc3c([nH]c4ccccc34)[C@H](c3ccc(Cl)cc3)N2C(=O)CN1C1CCN(Cc2ccccc2)CC1`, the growth is reported as 84.6% (inactive).
With `CN1CCN(CCNc2nc(-c3cccc(NS(=O)(=O)c4cccc5c(N(C)C)cccc45)c3)cs2)CC1` the growth was 69.4% (inactive).
In the case of `C#C[C@]1(O)CC[C@H]2[C@@H]3CC=C4c5sc(Nc6ncccc6C)nc5CC[C@]4(C)[C@H]3CC[C@@]21C`, the growth is reported as 25.9% (inactive).
For `CC(=O)N(O)CCCCCNC(=O)CCC(=O)N(O)CCCCCNC(=O)CCC(=O)N(O)CCCCCN(CCCCCCCCCC[P+](c1ccccc1)(c1ccccc1)c1ccccc1)CCCCCCCCCC[P+](c1ccccc1)(c1ccccc1)c1ccccc1`, the growth was -18.8% (active).
In the case of `O=C1Nc2ccccc2/C1=N\c1nnc(-c2ccccc2)o1`, the growth is reported as 88.4% (inactive).
For `CCCCCCCCCC(=O)NC(C)(C)C(=O)N1CCC[C@H]1C(=O)N[C@@H](CC(C)C)C(=O)N[C@@](C)(CC)C(=O)N[C@@H](CCC(N)=O)C(=O)N[C@H](CCC(N)=O)C(=O)NC(C)(C)C(=O)NC(C)(C)C(=O)N[C@@H](CCC(N)=O)C(=O)N[C@H](CC(C)C)C(=O)N[C@H](CO)CC(C)C`, the growth was -83.3% (active) and -75.7% (active).
For `Fc1cccc(Cl)c1/C=N/Nc1nc(N/N=C/c2c(F)cccc2Cl)nc(N2CCCCC2)n1`, the growth was 10.4% (inactive).
`Cc1ccc(/C(N)=N/C(N)=N/c2nc3ccccc3s2)cc1` was tested, and the growth was 100% (inactive).
In the case of `CCc1cc2c(cc1Cl)nc1c(=O)[nH]c(=O)nc-1n2CCOCC(C)(C)C`, the growth is reported as 70.5% (inactive).
With `Cc1csc(/N=C(N)/N=C(\N)c2cccc(Br)c2)n1` the growth was 80% (inactive).
`Brc1cccc(-c2cc(-c3cnc4c(c3)OCCO4)n[nH]2)c1` was tested, and the growth was 19.6% (inactive).
With `CN(C)CC(=O)Nc1nc(-c2cccc(NS(=O)(=O)c3cccc4c(N(C)C)cccc34)c2)cs1` the growth was 76.7% (inactive).
`O=C(/C=C/c1cc(Cl)ccc1Cl)Nc1ncc(Cc2ccc(Cl)cc2)s1` was tested, and the growth was -33.7% (active).
For `Nc1ncc(-c2ccc3ncnc(NCc4ccccc4)c3c2)cn1`, the growth was 23.8% (inactive).
In the case of `Cc1ccc(-c2cc3nc(C(Cl)Cl)nc(-c4ccc(S(=O)(=O)N(C)C)cc4)n3n2)cc1`, the growth is reported as 89.7% (inactive).
In the case of `CCN(CC)CCOc1ccc(C(=C(c2ccccc2)C2CCCC2)c2ccc(OCCN(CC)CC)cc2)cc1`, the growth is reported as 2.43% (active).
With `COC(=O)c1cccc(NC2=C(Cl)C(=O)c3nc(C)ccc3C2=O)c1` the growth was 65.1% (inactive).
With `COc1cc(/C=N\NC(=O)c2ccc3nc(-c4ccc(Br)cc4)[nH]c3c2)cc(OC)c1OC` the growth was 45.4% (inactive).
For `NC1=NC2(CCCC2)N(c2ccc(S(=O)(=O)Nc3nccs3)cc2)C(N)=N1`, the growth was 102% (inactive).
For `N#C/C(=N\Nc1ccc(F)cc1)C(=O)Nc1cc(-c2ccccc2)nn1-c1ccccc1`, the growth was 6.57% (active).
In the case of `Cc1ccc(S(=O)(=O)c2nc(-c3ccc(F)cc3)oc2S(C)(=O)=O)cc1`, the growth is reported as 61% (inactive).
With `CC(O)c1cccc(/C(N)=N/C(N)=N/c2nc3ccccc3s2)c1` (stereo not given) the growth was 96.9% (inactive).
With `CCOc1cccc(/C(N)=N/C(N)=N/c2nc3ccccc3s2)c1` the growth was 94.3% (inactive).
For `O=C(CCl)Nc1ccc(NC(=O)c2cc(Cl)ccc2O)c(Cl)c1`, the growth was -22.6% (active).
`Clc1ccc(CSc2nnc(-c3ccc(Cl)cc3)n2-c2ccccc2)cc1` was tested, and the growth was 70.1% (inactive).
For `CC(C)(C)OC(=O)NCc1ccc(CNc2c([N+](=O)[O-])cnc3ccccc23)cc1`, the growth was 62.4% (inactive).
With `NS(=O)(=O)c1ccc(Nc2nc(N/N=C/c3ccc4c(c3)OCO4)nc(Nc3ccccc3)n2)cc1` the growth was 60.8% (inactive).
For `Cc1cc(=O)oc2cc(OCCCOc3ccc(/C=C/C(=O)Nc4ccc(Br)cc4)cc3)ccc12`, the growth was 80% (inactive).
In the case of `CNC(=O)c1cc(N2CCc3cc(NC(=O)Nc4ccc(N5CCOCC5)c(C(F)(F)F)c4)ccc32)ccn1`, the growth is reported as 45.8% (inactive).
